Test results reported in PubChem BioAssay (NCATS).
Results filed as inconclusive are left out. Calls of active or inactive are those of the source. Calls follow the shape of the dose curve; as a rule, active = well fitted inhibition curve with a large enough effect; inconclusive = small, poorly fitted or top-dose-only effect; inactive = flat fitted curve, though single readings scatter.

What was measured:
[1] = target: Glutathione peroxidase 1 (Homo sapiens) (UniProt P07203); assay: Primary qHTS Assay for Inhibitors of Recombinant Selenoprotein Glutathione Peroxidase 1 (GPX1) (AID 1845191); also: nearly all actives have a fitted effect of over 65% in size; as to activity, negative = inhibition: % is scaled to controls: 0 for no effect and ±100 for the full control effect
Outline: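 GR-coupled readout: NADPH consumption tracked by fluorescence, ex 340/em 450 nm, at t=0 and after 15 min at RT. Final mix 10 nM GPX1, 1 mM GSH, 0.5 mM CHP, 0.5 mM NADPH, 100 nM GR, 0.01% BSA, following 30 min enzyme–compound preincubation.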

[2] = target: Phospholipid hydroperoxide glutathione peroxidase GPX4 (Homo sapiens) (UniProt P36969); assay: Primary qHTS Assay for Inhibitors of Recombinant Selenoprotein Glutathione Peroxidase 4 (GPX4) (AID 1845192); also: nearly all actives have a fitted effect of over 65% in size
Outline: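 Steps: GPX4 plus compound, 30 min RT; add GR/GSH/NADPH master mix; start with cumene hydroperoxide; read 340/450 nm fluorescence at 0 and 15 min. Finals were 200 nM GPX4, 1 mM GSH, 0.5 mM CHP, 0.5 mM NADPH, 100 nM GR.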

[3] = qHTS profiling for inhibitors of Plasmodium falciparum proliferation (AID 504749);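 also: 0% = DMSO vehicle and full inhibition = artemisinin control; nearly all actives have a fitted effect of over 60% in size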; settings: P. falciparum in erythrocytes, SYBR Green DNA, 72 h, at 28.7 µM (top of the series)
Outline: (§1)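 Each compound contacts P. falciparum-infected red blood cells for 72 h at 37 C; lysis buffer (Tris, EDTA, saponin, Triton X, SYBR Green I) is added and fluorescence measured next morning; values normalized to controls.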

3D7 = assay: as above; settings: P. falciparum in erythrocytes, SYBR Green DNA, 72 h; series mostly up to 28.7 µM
Outline: as §1

AA1029 = assay: as above; settings: P. falciparum in erythrocytes, SYBR Green DNA, 72 h; series mostly up to 28.7 µM
Outline: as §1

7G8 = assay: as above; settings: P. falciparum in erythrocytes, SYBR Green DNA, 72 h; series mostly up to 28.7 µM
Outline: as §1

Chain of Glutathione peroxidase 1 (Homo sapiens) (P07203 whole entry, looked up): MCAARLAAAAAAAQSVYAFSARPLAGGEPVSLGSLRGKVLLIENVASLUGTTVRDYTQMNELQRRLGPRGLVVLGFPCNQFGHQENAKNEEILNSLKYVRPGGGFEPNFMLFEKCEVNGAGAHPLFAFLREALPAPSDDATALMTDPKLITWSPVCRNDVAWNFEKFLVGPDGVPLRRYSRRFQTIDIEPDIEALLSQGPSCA
Chain of Phospholipid hydroperoxide glutathione peroxidase GPX4 (Homo sapiens) (P36969 whole entry, looked up): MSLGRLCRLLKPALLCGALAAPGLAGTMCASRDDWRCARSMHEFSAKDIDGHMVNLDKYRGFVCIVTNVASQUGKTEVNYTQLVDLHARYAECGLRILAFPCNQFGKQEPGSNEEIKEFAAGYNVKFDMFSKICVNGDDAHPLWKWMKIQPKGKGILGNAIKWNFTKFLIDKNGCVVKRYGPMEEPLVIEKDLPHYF

CC(=O)N[C@@H](Cc1ccc(O)cc1)C(=O)O
inactive: Potency [1] | Potency [2] | activity, negative = inhibition ([3]; parasite line A) 9.07% | activity, negative = inhibition ([3]; parasite line B) 9.16% | Potency (3D7) | Potency (AA1029)

CCCCCCCC(=O)OCC(COC(=O)CCCCCCC)OC(=O)CCCCCCC
inactive: Potency [1] | Potency [2] | activity, negative = inhibition ([3]; parasite line A) 4.54% | Potency (3D7) | Potency (7G8) | Potency (AA1029)

Cc1c(I)c(=O)n(-c2ccccc2)n1C
inactive: Potency [1] | Potency [2] | activity, negative = inhibition ([3]; parasite line A) 2.47% | Potency (3D7) | Potency (7G8) | Potency (AA1029)

O=C(O)Cc1ccc(CCNS(=O)(=O)c2ccc(Cl)cc2)cc1
inactive: activity, negative = inhibition ([3]; parasite line A) 5.99% | activity, negative = inhibition ([3]; parasite line B) -5.95% | Potency (3D7) | Potency (7G8) | Potency (AA1029)

O=C(NCCCN1CCOCC1)c1ccc(Cl)cc1
inactive: activity, negative = inhibition ([3]; parasite line A) 6.41% | activity, negative = inhibition ([3]; parasite line B) 5.99% | Potency (3D7) | Potency (7G8) | Potency (AA1029)

C/C(=C(\CCO)SS/C(CCO)=C(\C)N(C=O)Cc1cnc(C)nc1N)N(C=O)Cc1cnc(C)nc1N
inactive: Potency [2]

O=C1c2cccc(O)c2C(=O)c2c(O)cccc21
inactive: Potency [2] | activity, negative = inhibition ([3]; parasite line A) -0.153% | activity, negative = inhibition ([3]; parasite line B) 3.79% | Potency (3D7) | Potency (AA1029)

O=C(O)c1cc(=O)c2ccccc2o1
inactive: activity, negative = inhibition ([3]; parasite line A) -22.1% | activity, negative = inhibition ([3]; parasite line B) 5.99% | Potency (3D7) | Potency (7G8) | Potency (AA1029)

Nc1ncnc2c1ncn2[C@@H]1O[C@H](COP(=O)(O)O)[C@@H](O)[C@H]1O
inactive: activity, negative = inhibition ([3]; parasite line A) -10.7% | activity, negative = inhibition ([3]; parasite line B) 4.33% | Potency (3D7) | Potency (7G8) | Potency (AA1029)

O=C(NCN1CCOCC1)c1cnccn1
inactive: activity, negative = inhibition ([3]; parasite line A) -8.14% | activity, negative = inhibition ([3]; parasite line B) 11.7% | Potency (3D7) | Potency (7G8) | Potency (AA1029)

COc1cc(C(=O)NCCCCCC(=O)O)cc(OC)c1OC
inactive: activity, negative = inhibition ([3]; parasite line A) 8.13% | activity, negative = inhibition ([3]; parasite line B) 13.6% | Potency (3D7) | Potency (7G8) | Potency (AA1029)

CC(=O)Nc1cccc(O)c1
inactive: activity, negative = inhibition ([3]; parasite line A) 7.02% | activity, negative = inhibition ([3]; parasite line B) 9.95% | Potency (3D7) | Potency (7G8) | Potency (AA1029)

OC(CCN1CCCC1)(c1ccccc1)C1CCCCC1 (stereo not given)
inactive: Potency [2]

O=c1[nH]c(=O)c2ccccc2o1
inactive: activity, negative = inhibition ([3]; parasite line A) 2.32% | activity, negative = inhibition ([3]; parasite line B) 10.5% | Potency (3D7) | Potency (7G8) | Potency (AA1029)

Cn1c([N+](=O)[O-])cnc1COC(N)=O
inactive: activity, negative = inhibition ([3]; parasite line A) 5.14% | activity, negative = inhibition ([3]; parasite line B) 3.75% | Potency (3D7) | Potency (7G8) | Potency (AA1029)

CC(O)CCCCn1c(=O)c2c(ncn2C)n(C)c1=O (stereo not given)
inactive: activity, negative = inhibition ([3]; parasite line A) 9.1% | activity, negative = inhibition ([3]; parasite line B) 4.96% | Potency (3D7) | Potency (7G8) | Potency (AA1029)
